Measurements taken from PubChem BioAssay.
Activity calls are given as the source filed them.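 The calls were made as follows, unless noted: active = fluorescence slope after compound addition differing from the mean of all screened samples at 99.7% confidence, in either direction; inactive = the rest.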

Assays:
[1] = inhibitors of TNFa-induced NFkB p65 translocation, primary screen, imaging, HUVEC, MLSMR starter and 10KST1 sets (AID 438;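 active = inhibition above 20% together with a positive visual image hit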;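 also: compound added about 3h40 before a 20 min TNFalpha stimulation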;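 as to inhibition: signal is the nuclear over cytoplasmic p65 intensity ratio per well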); settings: HUVEC TNFa-induced p65 nuclear translocation; cell count: measured here: nuclei count (cytotoxicity indicator), at 2.08 µM; inhibition: at 2 µM, stronger effect = higher value, 0% TNFa-plus-vehicle, 100% no-TNFa wells
[2] = reduction of polyQ htt aggregates in cells – imaging, exon1htt(103Q)mCFP cells, high-content imaging, primary screen (AID 483;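 active = visual image review flags a hit and inhibition of aggregation exceeds 20%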;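 also: compound exposure lasted 3 days before fixation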;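 as to nuclei count: percent of the per-plate median nuclei count of sample wells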); settings: exon1htt(103Q)mCFP cell line, aggregate imaging, at 2 µM; inhibition of aggregation: stronger effect = higher value; nuclei count: measured here: cell count, toxicity
[3] = endothelial E-selectin expression blockers – imaging, HUVEC, immunofluorescence, MLSMR starter and 10KST1 sets, primary screen (AID 487;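 active = visually confirmed hit in the image check and inhibition above 20%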;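 as to inhibition: signal is fraction of cell area covered by stained E-selectin grains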;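 as to nuclei count: 100% = median nuclei count of all wells on the same plate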); settings: HUVEC TNFalpha-induced E-selectin immunofluorescence imaging, at 2 µM; inhibition: stronger effect = higher value; nuclei count: measured here: cell number, toxicity
[4] = biological target: Voltage-gated potassium channel subunit beta-2 (Rattus norvegicus) (UniProt P62483); test: inhibitors of rat Kvbeta2 reductase activity – biochemical, NADPH fluorescence, primary screen (AID 622;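 active = fluorescence slope higher than the sample average by over 3 SD, cut at about -0.22 in these data, passing the limit was not always enough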;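 also: slope of raw intensity against log time taken from 70 to 1610 s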); settings: recombinant KvBeta, 4-cyanobenzaldehyde reduction, at 10 µM, stronger effect = higher value
[5] = biological target: Voltage-gated potassium channel subunit beta-2 (Rattus norvegicus) (UniProt P62483); test: enhancers of rat Kvbeta2 NADPH turnover – biochemical, NADPH fluorescence, primary screen (AID 623;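 active = NADPH fluorescence slope more negative than the mean of all samples by about 3 SD, 99.7% confidence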;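 also: fluorescence intensity change per second fitted from 20 to 320 s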); settings: Recombinant KvBeta, NADPH fluorescence decrease slope, 10 min; at 10 µM; stronger effect = lower value
[6] = biological target: Alpha-2C adrenergic receptor (Homo sapiens) (UniProt P18825); test: compounds altering alpha2C-coupled GIRK flux – cell-based, HEK293 alpha2C/GIRK1/2, thallium flux, primary screen (AID 624); settings: thallium flux BTC fluorescence, at 10 µM, actives lie on both sides;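 also: slope of fluorescence ratio to pre-addition baseline per second over 15 to 24 s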
[7] = blockers of RIG-like receptor reporter activation – cell-based, Sendai virus stimulus, luciferase, 10K MLSCN set, TLR/RLR signaling modifier project, primary screen (AID 602276;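 active = inhibition at or above 50% at 10 µM; inactive = inhibition below 50%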;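 also: firefly luciferase from ISG56 promoter only with Renilla not read in this screen; 0% = Sendai virus plus DMSO and 100% = medium plus DMSO without virus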); settings: HEK293 RL24 IRF3 luciferase reporter, at 10 µM, stronger effect = higher value
[8] = TLR3 IRF3 reporter activation blockers – cell-based, poly I:C stimulus, luciferase, 10K MLSCN set, primary screen (AID 602277;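 active = inhibition of the reporter signal at or above 50%; inactive = inhibition below 50%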); settings: HEK293-TLR3 RL24 IRF3 luciferase reporter, at 10 µM, stronger effect = higher value

Alpha-2C adrenergic receptor (Homo sapiens), sequence (P18825 whole entry, looked up): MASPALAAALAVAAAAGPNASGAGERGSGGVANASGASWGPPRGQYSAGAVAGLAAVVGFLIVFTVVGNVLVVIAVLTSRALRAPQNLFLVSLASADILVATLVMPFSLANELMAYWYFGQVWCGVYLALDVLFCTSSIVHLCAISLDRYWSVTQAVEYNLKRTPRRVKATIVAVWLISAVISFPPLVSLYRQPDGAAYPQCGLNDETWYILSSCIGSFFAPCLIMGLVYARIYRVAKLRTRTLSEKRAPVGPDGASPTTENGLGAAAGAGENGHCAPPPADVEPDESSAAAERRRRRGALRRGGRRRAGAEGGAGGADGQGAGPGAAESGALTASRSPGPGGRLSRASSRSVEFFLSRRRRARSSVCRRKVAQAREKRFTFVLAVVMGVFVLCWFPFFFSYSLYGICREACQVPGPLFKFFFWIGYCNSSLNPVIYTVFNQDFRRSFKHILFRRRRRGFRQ
Voltage-gated potassium channel subunit beta-2 (Rattus norvegicus), sequence (P62483 whole entry, looked up): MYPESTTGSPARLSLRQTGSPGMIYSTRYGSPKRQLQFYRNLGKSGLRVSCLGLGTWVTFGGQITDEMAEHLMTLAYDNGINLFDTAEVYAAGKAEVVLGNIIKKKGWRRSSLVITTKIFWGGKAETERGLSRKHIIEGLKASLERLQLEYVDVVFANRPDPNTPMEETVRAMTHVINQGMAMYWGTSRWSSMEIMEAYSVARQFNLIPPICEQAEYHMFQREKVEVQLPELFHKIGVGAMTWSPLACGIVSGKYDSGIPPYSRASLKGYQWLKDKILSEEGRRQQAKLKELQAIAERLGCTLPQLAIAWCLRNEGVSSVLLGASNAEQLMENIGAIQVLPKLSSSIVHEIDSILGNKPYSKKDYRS

Compound	cell count [1]	inhibition [1]	inhibition of aggregation [2]	nuclei count [2]	inhibition [3]	nuclei count [3]	fluorescence slope [4]	NADPH fluorescence slope [5]	slope [6]	inhibition [7]	inhibition [8]
O=C(NCc1ccco1)C1(S(=O)(=O)c2ccc(Cl)cc2)CC1	412	1.1% (inactive)	-16% (inactive)	120%	-100% (inactive)	115%	-0.639 (inactive)	2e-05 (inactive)	0.00602 (inactive)	16.2% (inactive)	32.7% (inactive)
CCc1ccc(C2CC(c3ccccc3)n3ncnc3N2)cc1 (stereo not drawn)	626	1.1% (inactive)	25.1% (inactive)	72%	-22.9% (inactive)	70.6%	-0.586 (inactive)	-3.4e-05 (inactive)	0.00702 (inactive)	13.8% (inactive)	28.3% (inactive)
Cc1ccc(-n2nnnc2SCC(=O)Nc2c(C)n(C)n(-c3ccccc3)c2=O)cc1	637	-1.1% (inactive)	4.2% (inactive)	91.4%	-18.7% (inactive)	106%	-0.583 (inactive)	-1.3e-05 (inactive)	0.00453 (inactive)	-6.61% (inactive)	-12.3% (inactive)
c1ccc(C2(Cn3ccc4ccccc43)OCCO2)cc1	311	-13% (inactive)	-6% (inactive)	109%	-115% (inactive)	123%	-0.482 (inactive)	2.6e-06 (inactive)	0.00648 (inactive)	4.02% (inactive)	12% (inactive)
COC(=O)Nc1sc2c(c1C(=O)N1CCOCC1)CCC(C)C2 (stereo not drawn)	324	-10.6% (inactive)	-10.8% (inactive)	118%	2.3% (inactive)	75.2%	-0.409 (inactive)	6.2e-06 (inactive)	0.00394 (inactive)	7.08% (inactive)	-3.14% (inactive)
CCOc1ccccc1OCC(=O)Nc1nnc(COC)s1	437	2.9% (inactive)	-3.9% (inactive)	106%	56.9% (inactive)	115%	-0.59 (inactive)	-3.4e-05 (inactive)	0.00402 (inactive)	-15.3% (inactive)	-12.6% (inactive)
CC(C)(C)NC(=O)Cn1c(=O)oc2ccc(Cl)cc21	676	0% (inactive)	1.8% (inactive)	116%	-47.1% (inactive)	106%	-0.407 (inactive)	6.2e-05 (inactive)	0.00569 (inactive)	0.919% (inactive)	20.8% (inactive)
COc1cc(S(=O)(=O)N(C)C)ccc1F	333	-4.5% (inactive)	5.9% (inactive)	87.4%	-114% (inactive)	116%	-0.413 (inactive)	-5e-05 (inactive)	0.00561 (inactive)	17.1% (inactive)	9.1% (inactive)
O=C(CC1Oc2ccc(Cl)cc2NC1=O)NC1CCCCCC1 (stereo not drawn)	615	-4.3% (inactive)	19.5% (inactive)	51.7%	0.7% (inactive)	100%	-0.544 (inactive)	-3.7e-05 (inactive)	0.00511 (inactive)	8.85% (inactive)	6.03% (inactive)
CCCCc1c(O)nc(N2CCN(Cc3ccccc3)CC2)[nH]c1=O	402	-2.5% (inactive)	9.1% (inactive)	97.1%	-61% (inactive)	101%	-0.343 (inactive)	-4.3e-05 (inactive)	0.0053 (inactive)	12.1% (inactive)	13.6% (inactive)
Cn1c(-c2ccc(F)cc2)cnc1SCC(=O)Nc1ccccc1N1CCOCC1	458	1.4% (inactive)	53.7% (active)	63.3%	-76.1% (inactive)	90.4%	-0.31 (inactive)	-2.7e-05 (inactive)	0.00572 (inactive)	-29.2% (inactive)	-99% (inactive)
COc1cc(OC)cc(-c2nnc(SCC(=O)Nc3cc(C)on3)o2)c1	230	0.6% (inactive)	32.6% (inactive)	77.5%	-264% (inactive)	111%	-0.347 (inactive)	-2.3e-05 (inactive)	0.00422 (inactive)	7.23% (inactive)	31.7% (inactive)
Cc1ccccc1-n1c(SCc2c(C)noc2C)nnc1-c1ccncc1	741	-2.4% (inactive)	-10.7% (inactive)	103%	-87% (inactive)	115%	-0.304 (inactive)	-5.4e-05 (inactive)	0.00424 (inactive)	6.71% (inactive)	30.2% (inactive)
O=C1CCc2cc(S(=O)(=O)N3CCC(C(=O)Nc4nccs4)CC3)ccc2N1	821	3.9% (inactive)	-29.1% (inactive)	105%	-38.5% (inactive)	102%	-0.593 (inactive)	-4.4e-05 (inactive)	0.00714 (inactive)	18.5% (inactive)	28.2% (inactive)
CC(C)COC(=O)N(C)c1ccc(C(O)(C(F)(F)F)C(F)(F)F)cc1	744	-12.4% (inactive)	-7.8% (inactive)	116%	-56.8% (inactive)	112%	-0.618 (inactive)	-4.8e-06 (inactive)	0.00749 (inactive)	-9.85% (inactive)	-5.85% (inactive)
CCCC(=O)Nc1cnc(NC(=O)c2cccc(F)c2)cc1C	465	14.1% (inactive)	6.6% (inactive)	95.6%	46% (inactive)	103%	-0.563 (inactive)	4e-05 (inactive)	0.00559 (inactive)	-24.4% (inactive)	-162% (inactive)
Cn1c(=N)c(S(=O)(=O)c2ccc(Cl)cc2)cc2c(=O)n3ccccc3nc21	294	1.6% (inactive)	-0.4% (inactive)	97.1%	10.2% (inactive)	94.5%	-0.405 (inactive)	-4.7e-05 (inactive)	0.00398 (inactive)	8.16% (inactive)	40.1% (inactive)
O=C(CN1C(=O)c2ccccc2S1(=O)=O)NCc1ccccn1	643	0% (inactive)	-6.2% (inactive)	90.1%	5% (inactive)	119%	-0.61 (inactive)	4e-06 (inactive)	0.00685 (inactive)	13.6% (inactive)	26.2% (inactive)
Cc1cc(C)c2c(=O)n(CC(=O)N3CCC(Cc4ccccc4)CC3)sc2n1	611	16.6% (inactive)	3% (inactive)	104%	-6.1% (inactive)	121%	-0.559 (inactive)	-6.7e-06 (inactive)	0.00614 (inactive)	20.7% (inactive)	46.2% (inactive)
CN(Cc1ccccc1)c1nc2c(c(=O)[nH]c(=O)n2C)n1Cc1ccccc1Cl	364	-1% (inactive)	-1.2% (inactive)	108%	-18.5% (inactive)	102%	-0.6 (inactive)	-2.7e-05 (inactive)	0.00484 (inactive)	16% (inactive)	23.3% (inactive)
CC1(C)NC(=O)N(CC(O)CN2CCCC2)C1=O (stereo not drawn)	317	-4.8% (inactive)	4.1% (inactive)	85.6%	-48.6% (inactive)	72.8%	-0.543 (inactive)	4.5e-05 (inactive)	0.00702 (inactive)	6.37% (inactive)	-4.68% (inactive)
Cc1onc(-c2ccccc2)c1C(=O)Nc1ccc(S(=O)(=O)N2CCCCC2)cc1	786	7.8% (inactive)	-10.9% (inactive)	97.3%	-35.5% (inactive)	108%	-0.599 (inactive)	-5.5e-06 (inactive)	0.00592 (inactive)	15.1% (inactive)	32.9% (inactive)
CCCCN(CC)CCCNC(=O)c1cc2c(=O)n(C)c3ccccc3c2n1C	667	3.3% (inactive)	14.5% (inactive)	81.6%	-52.5% (inactive)	107%	-0.611 (inactive)	-4.2e-05 (inactive)	0.00621 (inactive)	27.4% (inactive)	69.5% (active)
O=C(Nc1ncc(Br)s1)C1CCCN1S(=O)(=O)c1cccc2cccnc12 (stereo not drawn)	674	0.6% (inactive)	39.7% (inactive)	88.6%	-12.1% (inactive)	105%	-0.583 (inactive)	-2.2e-05 (inactive)	0.00689 (inactive)	4.87% (inactive)	36.5% (inactive)
O=C(CSc1nc2ccsc2c(=O)n1NC(=O)c1ccccc1)Nc1nccs1	414	3.2% (inactive)	4% (inactive)	98.2%	-134% (inactive)	101%	-0.342 (inactive)	-7e-06 (inactive)	0.00492 (inactive)	-7.17% (inactive)	0.179% (inactive)
Cc1cccc(N2CCN(C(=O)c3cc4ccccc4oc3=O)CC2)c1C	712	-2.8% (inactive)	-28.9% (inactive)	93.7%	-22.9% (inactive)	117%	-0.565 (inactive)	-2.1e-05 (inactive)	0.00624 (inactive)	-10.3% (inactive)	-10.8% (inactive)
NC(=O)c1ccccc1NC(=O)CCCN1C(=O)CCC1=O	567	-1.8% (inactive)	-7.8% (inactive)	104%	-30.7% (inactive)	92.1%	-0.601 (inactive)	-1.2e-05 (inactive)	0.00648 (inactive)	2.16% (inactive)	13.3% (inactive)
CN(C(=O)C1CCCO1)c1nnc(-c2ccncc2)s1 (stereo not drawn)	279	-2.1% (inactive)	4.6% (inactive)	103%	-10.8% (inactive)	103%	-0.322 (inactive)	-4.6e-05 (inactive)	0.00538 (inactive)	-12% (inactive)	-17.4% (inactive)
